Results filed as inconclusive are left out. Activity calls are given as the source filed them. The calls were made as follows, unless noted: active = hit-call score of the fitted dose curve at least 0.9, where 1 is the maximum; inconclusive = response in the unintended direction; inactive = score below 0.9.
Experiments:
[1] = biological target: Nuclear receptor subfamily 1 group I member 2 (Mus musculus) (UniProt O54915); experiment: ATG_mPXR_XSP2: Attagene TRANS-FACTORIAL Multi-Species (XSP1) HepG2 Assay for mouse Pregnane X Receptor (PXR) (AID 2283831)
Chain of Nuclear receptor subfamily 1 group I member 2 (Mus musculus) (O54915 whole entry, looked up, the tested form may be a part): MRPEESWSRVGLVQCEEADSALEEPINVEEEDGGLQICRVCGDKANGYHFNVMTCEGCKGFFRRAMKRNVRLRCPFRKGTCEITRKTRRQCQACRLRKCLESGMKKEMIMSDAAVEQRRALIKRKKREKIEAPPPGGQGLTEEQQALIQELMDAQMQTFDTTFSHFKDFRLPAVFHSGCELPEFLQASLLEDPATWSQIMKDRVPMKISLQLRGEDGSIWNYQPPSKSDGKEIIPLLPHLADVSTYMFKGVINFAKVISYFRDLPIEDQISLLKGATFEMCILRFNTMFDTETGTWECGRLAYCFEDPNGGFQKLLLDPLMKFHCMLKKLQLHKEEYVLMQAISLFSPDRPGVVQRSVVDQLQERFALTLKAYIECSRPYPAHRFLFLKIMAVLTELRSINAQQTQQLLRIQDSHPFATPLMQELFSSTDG
In short: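 Transient HepG2 transfection, multiplexed GAL4-UAS reporters, NR-GAL4 chimeras. 24 h compound exposure. Readout: reporter mRNA, RT-PCR, fluorescent capillary electrophoresis; positive direction vs DMSO baseline.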

[2] = tested on: zebrafish Peroxisome Proliferator-activated Receptor gamma (PPARg), gene 557037; experiment: ATG_zfPPARg_XSP2: Attagene TRANS-FACTORIAL Multi-Species (XSP2) HepG2 Assay for zebrafish Peroxisome Proliferator-activated Receptor gamma (PPARg) (AID 2283833);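 also: actives increase reporter signal over DMSO so AC50 reflects activation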
In short: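 Transfect HepG2 with multiplexed GAL4-UAS reporter constructs; dose chemical 24 h; isolate RNA, reverse-transcribe, PCR-amplify, label and digest reporter products; resolve by capillary electrophoresis. Activity taken as increase over DMSO.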

[3] = tested on: turtle Thyroid Hormone Receptor, alpha (TRa), gene 101949057; experiment: ATG_trTRa_XSP2: Attagene TRANS-FACTORIAL Multi-Species (XSP1) HepG2 Assay for turtle Thyroid Hormone Receptor, alpha (TRa) (AID 2283834);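 also: hits raise reporter mRNA over the DMSO baseline so AC50 marks activators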
In short: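 Readout: reporter mRNA induction, fluorescence after RT-PCR, HpaI digestion and capillary electrophoresis. Transiently transfected HepG2, exogenous NR-Gal4 chimera driving GAL4-UAS reporter, 24 h compound exposure. Activity fitted upward relative to DMSO baseline.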

[4] = ATG_M_61_XSP2: Attagene TRANS-FACTORIAL Multi-Species (XSP2) HepG2 Assay for M61 Transcription Factor (Internal Marker) (AID 2283835; active = hit-call score of the fitted dose curve at least 0.9, where 1 is the maximum; inactive = score below 0.9;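 also: active means a rise in signal above the DMSO baseline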)
In short: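 HepG2 cells transiently transfected with multiple GAL4-UAS reporter units; reporter mRNA measured 24 h after dosing by RT-PCR, fluorescent labelling and capillary electrophoresis. Medium contained 3 nM 6-alpha-fluorotestosterone and 1.5 nM norgestrel; internal marker, DMSO baseline.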

[5] = biological target: frog Thyroid hormone Receptor alpha (TRa), thra-a (gene 397942) (UniProt P15204); experiment: ATG_frTRa_XSP2: Attagene TRANS-FACTORIAL Multi-Species (XSP2) HepG2 Assay for frog Thyroid hormone Receptor alpha (TRa) (AID 2283839);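 also: AC50 reflects induction of frog TRa-driven reporter mRNA above DMSO baseline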
Chain of frog Thyroid hormone Receptor alpha (TRa), thra-a (gene 397942) (P15204 whole entry, looked up): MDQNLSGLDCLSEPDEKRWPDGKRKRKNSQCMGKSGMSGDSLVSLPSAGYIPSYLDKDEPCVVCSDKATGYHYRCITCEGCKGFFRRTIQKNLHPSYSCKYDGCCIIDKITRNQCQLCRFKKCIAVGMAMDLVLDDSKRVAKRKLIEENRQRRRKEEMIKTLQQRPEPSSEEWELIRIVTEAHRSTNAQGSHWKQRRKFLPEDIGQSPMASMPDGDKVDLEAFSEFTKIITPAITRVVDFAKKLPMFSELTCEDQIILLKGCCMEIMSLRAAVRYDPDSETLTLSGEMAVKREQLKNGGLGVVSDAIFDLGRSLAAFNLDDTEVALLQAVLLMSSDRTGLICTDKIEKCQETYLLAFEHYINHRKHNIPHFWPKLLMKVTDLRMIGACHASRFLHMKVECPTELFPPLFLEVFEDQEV
Experimental: ATG_XSP2_multi-species_TRANS is a cell-based, multiplexed assay created by modifying the existing Attagene TRANS-FACTORIAL system to include a panel of nuclear receptors from some or all the following species: human (Homo sapiens), mouse (Mus musculus), frog (Xenopus laevis), zebrafish (Danio rerio), chicken (Gallus gallus), and turtle (Chrysemys picta). The ECOTOX-FACTORIAL format uses HepG2, a human liver cell line, with measurements taken at 24 hours after chemical dosing in a 24-well plate. Xsp2 included 3 nM 6-alpha-fluorotestosterone and 1.5 nM norgestrel to stimulate the androgen receptor.ATG_frTRa_XSP2 is one of 29 assay components measured or calculated from the ATG_XSP2_multi-species_TRANS assay. It is designed to make measurements of mRNA induction, a form of inducible reporter, as detected with fluorescence intensity signals by Reverse transcription polymerase chain reaction (RT-PCR) and Capillary electrophoresis technology.The assay endpoint ATG_frTRa_XSP2 was analyzed in the positive analysis fitting direction relative to DMSO as the negative control and baseline of activity. […] Furthermore, this assay endpoint can be referred to as a primary readout, because this assay has produced multiple assay endpoints where this one serves a reporter gene function. […]

[6] = CEETOX_H295R_11DCORT_noMTC: CeeTox H295R High-throughput Steroidogenesis Assay for 11-Deoxycortisol (11DCORT), maximum tolerated concentration (MTC) filtered results only (AID 2283911; active = hit-call score of the fitted dose curve at least 0.9, where 1 is the maximum; inactive = score below 0.9); details: actives raise or lower the signal
In short: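 H295R, OECD 456-based; 10 uM forskolin 48 h → compound (0.1% DMSO) 48 h → medium extracted, 11DCORT by LC-MS/MS. Gain/loss vs DMSO control, all concentrations kept regardless of MTT viability.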

[7] = biological target: zebrafish Thyroid Hormone Receptor alpha (TRa), thraa (gene 30670) (UniProt Q98867); experiment: ATG_zfTRa_XSP2: Attagene TRANS-FACTORIAL Multi-Species (XSP1) HepG2 Assay for zebrafish Thyroid Hormone Receptor alpha (TRa) (AID 2283832);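 also: actives raise zebrafish TRa-Gal4 reporter transcript above DMSO baseline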
Chain of zebrafish Thyroid Hormone Receptor alpha (TRa), thraa (gene 30670) (Q98867 whole entry, looked up, the tested form may be a part): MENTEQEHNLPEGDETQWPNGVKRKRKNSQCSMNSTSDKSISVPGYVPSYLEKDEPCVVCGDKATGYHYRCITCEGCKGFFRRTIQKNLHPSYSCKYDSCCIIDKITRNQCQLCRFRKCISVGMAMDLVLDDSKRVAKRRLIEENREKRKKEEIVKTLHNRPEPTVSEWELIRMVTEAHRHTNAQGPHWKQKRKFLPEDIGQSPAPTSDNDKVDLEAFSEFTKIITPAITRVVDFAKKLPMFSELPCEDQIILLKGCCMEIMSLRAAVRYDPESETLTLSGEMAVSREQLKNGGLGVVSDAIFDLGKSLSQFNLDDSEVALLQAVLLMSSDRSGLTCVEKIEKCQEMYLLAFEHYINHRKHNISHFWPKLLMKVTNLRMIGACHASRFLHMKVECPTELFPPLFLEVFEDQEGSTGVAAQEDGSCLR
In short: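 HepG2 cells transiently transfected with multiplexed GAL4-UAS reporter units expressing chimeric NR-Gal4 proteins; 24 h after dosing, reporter mRNA measured by RT-PCR, FAM labelling, HpaI digestion and capillary electrophoresis; gain of signal versus DMSO baseline.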

[8] = biological target: zebrafish Thyroid Hormone Receptor beta (TRb), thrb (gene 30607) (UniProt Q9PVE4); experiment: ATG_zfTRb_XSP2: Attagene TRANS-FACTORIAL Multi-Species (XSP1) HepG2 Assay for zebrafish Thyroid Hormone Receptor beta (TRb) (AID 2283836);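 as to AC50: potency for induction of reporter signal above DMSO so agonist direction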
Chain of zebrafish Thyroid Hormone Receptor beta (TRb), thrb (gene 30607) (Q9PVE4 whole entry, looked up, the tested form may be a part): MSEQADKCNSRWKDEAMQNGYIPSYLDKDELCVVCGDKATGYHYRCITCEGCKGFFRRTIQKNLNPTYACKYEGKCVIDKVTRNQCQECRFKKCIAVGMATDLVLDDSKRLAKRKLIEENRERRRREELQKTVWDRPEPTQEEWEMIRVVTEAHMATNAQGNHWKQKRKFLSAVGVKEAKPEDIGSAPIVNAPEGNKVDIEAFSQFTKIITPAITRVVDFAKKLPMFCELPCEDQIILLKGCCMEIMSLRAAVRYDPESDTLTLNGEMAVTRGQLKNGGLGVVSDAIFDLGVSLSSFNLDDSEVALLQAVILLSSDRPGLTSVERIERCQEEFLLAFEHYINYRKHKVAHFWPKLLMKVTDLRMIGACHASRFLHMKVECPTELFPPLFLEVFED
In short: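 HepG2 cells transiently transfected with multiplexed GAL4-UAS reporter units expressing chimeric NR-Gal4 proteins; read 24 h after dosing. Reporter mRNA quantified by RT-PCR, 6-FAM labelling, HpaI digest and capillary electrophoresis; gain of signal fitted relative to DMSO.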

[9] = biological target: human Thyroid hormone Receptor alpha (TRa), THRA (gene 7067) (UniProt P10827); experiment: ATG_hTRa_XSP2: Attagene TRANS-FACTORIAL Multi-Species (XSP2) HepG2 Assay for human Thyroid hormone Receptor alpha (TRa) (AID 2283838)
Chain of human Thyroid hormone Receptor alpha (TRa), THRA (gene 7067) (P10827 whole entry, looked up, the tested form may be a part): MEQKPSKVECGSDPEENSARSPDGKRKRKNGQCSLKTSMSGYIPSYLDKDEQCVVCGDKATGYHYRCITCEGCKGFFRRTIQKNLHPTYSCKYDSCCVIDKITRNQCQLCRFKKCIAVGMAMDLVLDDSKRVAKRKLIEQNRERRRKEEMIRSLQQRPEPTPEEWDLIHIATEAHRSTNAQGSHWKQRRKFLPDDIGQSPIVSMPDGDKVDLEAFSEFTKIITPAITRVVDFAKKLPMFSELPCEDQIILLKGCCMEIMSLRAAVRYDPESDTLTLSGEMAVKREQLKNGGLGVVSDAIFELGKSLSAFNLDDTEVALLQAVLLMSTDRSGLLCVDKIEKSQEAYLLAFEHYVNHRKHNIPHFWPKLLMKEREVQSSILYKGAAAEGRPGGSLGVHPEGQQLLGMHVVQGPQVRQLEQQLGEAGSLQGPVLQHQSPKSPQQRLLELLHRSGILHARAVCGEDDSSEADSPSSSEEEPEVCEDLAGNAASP
In short: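 HepG2 cells transiently transfected with multiplexed GAL4-UAS reporter units and exogenous NR-GAL4 chimeras; 24 h chemical exposure with 3 nM 6-alpha-fluorotestosterone and 1.5 nM norgestrel present. Reporter mRNA measured by RT-PCR, FAM labelling, HpaI digestion, capillary electrophoresis; gain-of-signal versus DMSO.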

[10] = biological target: human Thyroid hormone Receptor beta (TRb), THRB (gene 7068) (UniProt P10828); experiment: ATG_hTRb_XSP2: Attagene TRANS-FACTORIAL Multi-Species (XSP2) HepG2 Assay for human Thyroid hormone Receptor beta (TRb) (AID 2283840);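 also: actives raise reporter mRNA so potency reflects agonist-like gain of signal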
Chain of human Thyroid hormone Receptor beta (TRb), THRB (gene 7068) (P10828 whole entry, looked up, the tested form may be a part): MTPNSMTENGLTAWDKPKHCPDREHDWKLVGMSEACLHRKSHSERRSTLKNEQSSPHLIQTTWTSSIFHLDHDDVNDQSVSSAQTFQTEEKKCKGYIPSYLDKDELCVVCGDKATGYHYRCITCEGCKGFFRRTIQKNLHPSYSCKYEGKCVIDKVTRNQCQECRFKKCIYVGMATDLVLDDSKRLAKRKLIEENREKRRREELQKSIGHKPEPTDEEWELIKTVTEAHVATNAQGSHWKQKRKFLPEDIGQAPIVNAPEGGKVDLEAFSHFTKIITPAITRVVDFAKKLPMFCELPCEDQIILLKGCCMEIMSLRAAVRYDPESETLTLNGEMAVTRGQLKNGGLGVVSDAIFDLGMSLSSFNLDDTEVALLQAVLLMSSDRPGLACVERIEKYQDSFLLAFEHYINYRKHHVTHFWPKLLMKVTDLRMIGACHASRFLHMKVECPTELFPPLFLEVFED
In short: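 Read-out: reporter mRNA induction (RT-PCR, 6-FAM labeling, capillary electrophoresis), gain-of-signal relative to DMSO baseline. Transiently transfected HepG2 TRANS multiplex (NR-Gal4 chimeras, GAL4-UAS reporters), 24 h chemical exposure; medium contained 3 nM 6-alpha-fluorotestosterone plus 1.5 nM norgestrel.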

For C=CCc1cc(S(=O)(=O)c2ccc(O)c(CC=C)c2)ccc1O, the outcome [1] was “inactive”, the outcome [2] was “inactive” and the outcome [3] was “inactive”. The outcome [4] was “inactive” and the AC50 [5] was 1.72 µM (active).

In the case of O=S(=O)(O)c1ccc(N=Nc2c(O)ccc3cc(S(=O)(=O)O)ccc23)cc1, the outcome [6] is reported as “inactive”.

In the case of CC(C)C(=O)Nc1ccc([N+](=O)[O-])c(C(F)(F)F)c1, the AC50 [1] is reported as 100 µM (active), the outcome [7] is reported as “inactive” and the outcome [2] is reported as “inactive”. For the same compound, the AC50 [3] was 35.9 µM (active), the outcome [4] was “inactive” and the AC50 [8] was 65.2 µM (active). The AC50 [9] was 50.1 µM (active), the AC50 [5] was 42.2 µM (active) and the AC50 [10] was 62.4 µM (active).

In the case of CCN(CC)C(=S)SSC(=S)N(CC)CC, the AC50 [1] is reported as 5.57 µM (active), the outcome [7] is reported as “inactive” and the outcome [2] is reported as “inactive”. For the same compound, the outcome [3] was “inactive”, the outcome [4] was “inactive” and the outcome [8] was “inactive”. For the same compound, the outcome [9] was “inactive” and the outcome [10] was “inactive”.

With Cc1nc(-c2ccccn2)ncc1C(=O)Nn1cc(C)c2cc(F)ccc21 the AC50 [6] was 13.2 µM (active).

With c1ccc2cc3ccccc3cc2c1 the outcome [6] was “inactive”.
